RORgamma inh = blocks mouse ROR gamma transcriptional activity; P51450; Drosophila S2 Gal4-RORgamma UAS-luciferase reporter, 20 h; Potency, µM (top dose mostly 53.6 µM), most hits filed as inhibitors; actives 5.4% (n = 310,000); note: nearly all actives have a fitted effect of over 60% in size
Target sequence (P51450 whole entry, looked up, the tested form may be a part): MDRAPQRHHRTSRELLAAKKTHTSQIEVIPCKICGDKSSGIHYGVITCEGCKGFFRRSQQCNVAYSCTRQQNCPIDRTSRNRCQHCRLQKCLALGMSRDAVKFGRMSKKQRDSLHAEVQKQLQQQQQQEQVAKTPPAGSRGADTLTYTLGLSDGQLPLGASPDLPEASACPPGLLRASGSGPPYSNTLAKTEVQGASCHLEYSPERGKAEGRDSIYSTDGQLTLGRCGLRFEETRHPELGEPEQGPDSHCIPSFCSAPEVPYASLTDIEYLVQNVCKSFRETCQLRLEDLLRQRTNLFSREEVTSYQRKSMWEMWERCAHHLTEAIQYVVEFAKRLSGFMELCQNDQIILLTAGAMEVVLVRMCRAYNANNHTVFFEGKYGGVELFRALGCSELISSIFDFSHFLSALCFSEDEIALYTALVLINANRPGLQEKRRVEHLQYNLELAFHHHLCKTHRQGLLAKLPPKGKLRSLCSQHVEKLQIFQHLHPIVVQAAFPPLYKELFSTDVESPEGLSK
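Luciferase reporter read in Schneider cells carrying Gal4-RORγ (mouse) and UAS-Photinus luciferase; cells given compound 1 h before 700 uM copper sulfate induction, then incubated 20 h at ambient temperature.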
IL-1B inflam inh = inflammasome signaling inhibition, IL-1 beta readout. activity change, % at 57.5 µM. actives 4.7% (n = 360,000). THP-1 LPS/ATP IL-1B secretion, AlphaLISA, 16 h; hits give low values; in the data active = activity change below about -50%; inconclusive = mostly about -30% to -49%
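Secreted IL-1B measured by AlphaLISA bead assay after 16 h compound exposure of THP-1 cells; compounds (final up to 57.5 uM) added 1 h before LPS (250 ng/mL) and ATP (1.25 mM) stimulation; lower signal means less secretion.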
VP16 counter = inhibits Gal4-VP16 luciferase reporter, ROR gamma counter-screen; Drosophila S2 Gal4-VP16 UAS-luciferase, luminescence, 20 h; Potency, µM (titrated, usually from 53.6 µM), actives largely listed as inhibitors; AID 2546; actives 3.5% (n = 310,000);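 note: Gal4-VP16 expression switched on by copper sulfate through the metallothionein promoter; nearly all actives have a fitted effect of over 50% in size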
DT40 TDP1 no CPT = qHTS for Inhibitors of human tyrosyl-DNA phosphodiesterase 1 (TDP1): qHTS in cells in absence of CPT. DT40 Tdp1-/- hTDP1 cells, no CPT, ATP luminescence, 48 h. Potency, µM (doses to about 46.2 µM), usual class: inhibitors. actives 15% (n = 420,000). AID 686978, 2013; note: nearly all actives have a fitted effect of over 55% in size
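A cellular qHTS used chicken DT40 cells lacking endogenous Tdp1 but carrying stably transfected human TDP1. Compounds were applied without camptothecin, and cell growth kinetics were judged by ATP-dependent luminescence after ≥48 hr.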
ELG1 repair inh = blocks ELG1-dependent DNA repair in HEK293T cells. Potency, µM (doses to about 46.1 µM), hits mostly inhibitors. AID 504467. actives 2.3% (n = 330,000). HEK293T ELG1-luciferase reporter, luminescence, 16 h; DNA damage induced by 5-fluorouridine; note: nearly all actives have a fitted effect of over 55% in size
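Overnight (16 hr) co-exposure of 2,000 cells/well to 5-fluorouridine and compound at 37 °C preceded detection. Luciferase was quantified via ONE-Glo luminescence; loss of signal denotes inhibition.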
DT40 TDP1 CPT = growth inhibition of DT40 Tdp1-/-;hTDP1 cells with camptothecin (screen for TDP1 inhibitors); AID 686979; chicken DT40 Tdp1-/-;hTDP1 cells + 20 nM CPT, ATP luminescence, 48 h; actives 12% (n = 420,000); Potency, µM (titrated, usually from 46.2 µM), hits mostly inhibitors; note: nearly all actives have a fitted effect of over 55% in size
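Chicken DT40 Tdp1-/- cells complemented with human TDP1, 400 cells/well, exposed to compounds plus 20 nM camptothecin for at least 48 h at 37 C; viability read as ATP content by CellTiter-Glo luminescence.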
Each line names hits and unclear results; the compound was inactive in the other large screens. Shown are actives, neighbours in structure and some others; about 21% of the full set was active somewhere. Unless noted, calls come from the whole dose curve; as a rule, active = well fitted curve in the direction sought with a large enough effect; inconclusive = small, poorly fitted or top-dose-only effect, or another doubt; inactive = no such curve, though single readings can be large; an effect the other way counts as inactive or inconclusive.

CC1=C(C(=O)N2CCCCCC2)CC(CC(=O)NCCc2ccccn2)C(=O)N1CCCN1CCCC1=O (stereo unspecified)	DT40 TDP1 CPT inconclusive (no result: RORgamma inh, IL-1B inflam inh, VP16 counter, ELG1 repair inh)
Cc1cc(C)nc(Sc2ccc([N+](=O)[O-])cc2[N+](=O)[O-])n1	RORgamma inh 8.9µM, IL-1B inflam inh -60, VP16 counter inconclusive, DT40 TDP1 no CPT 1µM, DT40 TDP1 CPT 1.3µM
COc1ccccc1N1CCN(c2ncnc3onc(C)c23)CC1	DT40 TDP1 no CPT 15µM, DT40 TDP1 CPT inconclusive (no result: RORgamma inh, IL-1B inflam inh, VP16 counter, ELG1 repair inh)
COCCNc1nc(-c2ccccc2OC)nc2ccccc12	DT40 TDP1 no CPT inconclusive, DT40 TDP1 CPT inconclusive (no result: IL-1B inflam inh, ELG1 repair inh)
COc1ccc(C(=O)N(Cc2ccc(N(C)C)cc2)CC2CCCO2)cc1 (stereo unspecified)	DT40 TDP1 CPT inconclusive (no result: RORgamma inh, IL-1B inflam inh, VP16 counter, ELG1 repair inh)
O=C1c2ccccc2C(Nc2ccc(S(=O)(=O)N3CCCCCC3)cc2)N1Cc1ccco1 (stereo unspecified)	DT40 TDP1 no CPT 16µM, ELG1 repair inh inconclusive, DT40 TDP1 CPT 21µM
COc1ccc(C(CCN(Cc2ccc(OC)c(OC)c2)C(C)=O)c2ccccc2)cc1 (stereo unspecified)	RORgamma inh inconclusive, IL-1B inflam inh inconclusive, VP16 counter inconclusive, DT40 TDP1 no CPT 20.6µM, ELG1 repair inh inconclusive, DT40 TDP1 CPT 20.6µM
Cc1cccc(OCC(=O)Nc2ccccc2C(=O)OCc2cc(=O)n3nc(C)sc3n2)c1	none (no result: RORgamma inh, IL-1B inflam inh, VP16 counter, ELG1 repair inh)
CCOc1cc(CNCCO)cc(Br)c1OCc1ccccc1	IL-1B inflam inh -80.0, DT40 TDP1 no CPT 16.4µM, ELG1 repair inh inconclusive, DT40 TDP1 CPT 18.4µM
COc1ccc2c(c1)OC13CCN(C)CC1C2C(C(=O)c1ccc(F)cc1)C(=O)N3 (stereo unspecified)	none
COc1ccc(-c2oc3c(c2C(=O)OCCO)C(OCCO)CCC3)cc1 (stereo unspecified)	DT40 TDP1 no CPT inconclusive, DT40 TDP1 CPT inconclusive (no result: RORgamma inh, VP16 counter, ELG1 repair inh)
CC(C)(C)c1ccc(S(=O)(=O)Nc2cccc(C3OCCCO3)c2)cc1	RORgamma inh inconclusive, DT40 TDP1 no CPT 14.6µM, DT40 TDP1 CPT 14.6µM
O=C(COC(=O)CC1c2ccccc2CCN1S(=O)(=O)c1ccccc1)Nc1ccccc1 (stereo unspecified)	DT40 TDP1 no CPT 21µM, ELG1 repair inh inconclusive, DT40 TDP1 CPT inconclusive
NC(c1cccc(F)c1)c1nc(-c2ccc(Cl)cc2)cs1 (stereo unspecified)	DT40 TDP1 no CPT inconclusive, DT40 TDP1 CPT inconclusive (no result: RORgamma inh, VP16 counter, ELG1 repair inh)
COc1ccc(OC)c(-c2cc(-c3cccnc3)nc(N)c2C#N)c1	DT40 TDP1 no CPT 0.92µM, ELG1 repair inh inconclusive, DT40 TDP1 CPT 0.92µM
COCC(=O)N1C[C@H]2CON(C)[C@H]2C[C@H]1c1ccc(N2CCCCC2)cc1	none (no result: RORgamma inh, VP16 counter, ELG1 repair inh)
CC(C)COC(=O)NCC12C=CC(O1)C1C(=O)N(c3ccc(Cl)cc3)C(=O)C12 (stereo unspecified)	RORgamma inh 4µM, VP16 counter 20µM, DT40 TDP1 no CPT 18µM, DT40 TDP1 CPT 16µM
C/C(=N\Nc1ncc(Cl)cc1Cl)c1ccc(OC(F)F)cc1	RORgamma inh 11µM, IL-1B inflam inh inconclusive, VP16 counter inconclusive, DT40 TDP1 no CPT inconclusive, ELG1 repair inh inconclusive, DT40 TDP1 CPT inconclusive
COC(=O)c1cc(=O)n(-c2ccc(F)cc2)c(=Nc2ccc(F)cc2)s1	RORgamma inh inconclusive, IL-1B inflam inh -105, VP16 counter 16µM, DT40 TDP1 no CPT 6.5µM, ELG1 repair inh inconclusive, DT40 TDP1 CPT 6.5µM
COc1ccc(S(=O)(=O)N2CCC(O)(c3cccnc3)CC2)cc1OC	none
COc1cccc(Nc2ccc3cc(S(=O)(=O)N4CCC(C)CC4)ccc3n2)c1	DT40 TDP1 no CPT 15µM, DT40 TDP1 CPT inconclusive (no result: RORgamma inh, IL-1B inflam inh, VP16 counter, ELG1 repair inh)
Cc1ccc2nc(-c3ccc(NC(=O)C(F)(F)F)cc3)sc2c1	DT40 TDP1 no CPT inconclusive (no result: RORgamma inh, IL-1B inflam inh, VP16 counter, ELG1 repair inh)
Nc1nc(CN2CCN(C(c3ccccc3)c3ccccc3)CC2)nc(Nc2ccccc2)n1	RORgamma inh 3.2µM, VP16 counter inconclusive, DT40 TDP1 no CPT 23µM, ELG1 repair inh inconclusive, DT40 TDP1 CPT inconclusive
CC1(C(=O)N2CCN(Cc3ccccc3Cl)CC2)CC1(Cl)Cl (stereo unspecified)	VP16 counter inconclusive, ELG1 repair inh inconclusive

Bioassay records (PubChem BioAssay)
